About 83,000 compounds went through this panel and 20% of them were active in at least one assay; those are over-represented in the sample as a whole.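 Note: values are percent growth. 100 is the growth of untreated cells, values between 100 and 0 indicate rising inhibition; between -100 and 0 indicates cell death.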 A number with no mark means an inactive call. Activity calls are given as the source filed them. How the source made its calls: active means growth percent below 10; inactive means the rest.
system: MOLT-4 leukemia; assay: NCI-60 one-dose screen, 48 h (100 = growth as untreated, 0 = no growth, -100 = all killed); details: 10 µM unless noted

Structure (SMILES) | growth
COC1(OC)N=C(N)C2(C#N)C3(C(=O)Nc4ccccc43)C12C#N (stereo unspecified) | 88.7%
Cn1c2ccccc2c2ccccc21 | 89.7%
Oc1ccc([S+](c2ccc(O)cc2)c2ccc(O)cc2)cc1 | 89.2%
Nc1cc(N)c2nc(-c3ccccc3)c(NCCc3ccc(Cl)c(Cl)c3)nc2c1 | -16.4% (active)
COC(=O)Nc1nc2ccc(C(=O)c3ccccc3N(C)C3COC3)cc2[nH]1 | 30.3%
CCOP1(=O)CC(C)=C(Cl)C(P(=O)(O)O)C1 (stereo unspecified) | 89.9%
CCCCCCCCC1OC1CCCCCCCC(=O)O (stereo unspecified) | 104%
CC(O)CN(CC(C)O)N(CC(C)O)CC(C)O (stereo unspecified) | 102%

system: SR leukemia; assay: as above; details: 10 µM unless noted

Structure (SMILES) | growth
CC(C)(CNC1CCCCC1)OC(=O)c1ccccc1 | 106%
O=C(/C=C\c1ccc(NCc2ccc(C(=O)O)cc2)cc1)CCl | -12.1% (active)
CCCCCCC(C)N(CC(C)(C)O)C(=O)c1ccc([N+](=O)[O-])cc1 (stereo unspecified) | 89.5%
C=CN(C)S(C)(=O)=O | 14.2%
CCCCCCC(C(=O)OCC)(C(=O)OCC)C1CCCCCC1 | 101%
Cc1ccc2c(c1)C(=O)CCS2 | 118%
S=C(N/N=C/c1cc(Cl)cc(Cl)c1)NC12CC3CC(CC(C3)C1)C2 | 20%
COC(=O)C(N)CC(C)C (stereo unspecified) | 86.4%
O=C(Nc1ccc(Cl)c(Cl)c1)O/N=C\c1c(Cl)ccc([N+](=O)[O-])c1Cl | -23.7% (active)
O=C(/C=C/c1ccc(Cl)cc1)c1ccc(Cl)cc1 | 9.81% (active)
CC(=O)c1ccc2c(c1)c1ccccc1n2C | 77.9%
CCC(C)CC(N)O (stereo unspecified) | 105%
COc1cc2ncnc(-n3ncc4cc(NC(=O)Nc5ccccc5)ccc43)c2cc1OC | 26.6%
O=C(O)CS(=O)c1ccc(Cl)cc1 (stereo unspecified) | 84.9%
O=C1C(=O)c2ccccc2C(O)=C1CCCc1ccc(Oc2ccccc2)cc1 | 94.5%
O=C1C(Br)=CC2C1C1C3CCC3C2(Br)C12OCCO2 (stereo unspecified) | 4.59% (active)
CCCCCCCCCCC1OC(C)CC(C)O1 (stereo unspecified) | 71.6%
CCOC1=C(Cl)C(=O)C(OCC)=C(Cl)C1=O | 87.7%
O=C(NCCO)C(F)(F)F | 98.7%
Oc1ccc(Br)cc1/C=N/NC(=S)NC12CC3CC(CC(C3)C1)C2 | -7.5% (active)
c1cc[c]([Bi]([c]2ccccc2)[c]2ccccc2)cc1 | 102%
CC(O)CN(CCO)CCN(CCO)CC(C)O (stereo unspecified) | 89.2%
CNc1ccc(Nc2ccc(S(=O)(=O)O)cc2)c2c1C(=O)c1ccccc1C2=O | 99.7%
Cc1ccc(S(=O)(=O)NC(CCC(=O)Nc2ccccc2)C(=O)Nc2ccccc2)cc1 (stereo unspecified) | 4.65% (active)
COC1(OC)N=C(N)C2(C#N)C3(C(=O)Nc4ccccc43)C12C#N (stereo unspecified) | 6.82% (active)
Cn1c2ccccc2c2ccccc21 | 87.6%
Oc1ccc([S+](c2ccc(O)cc2)c2ccc(O)cc2)cc1 | 89.1%
CCCCCCCCC1OC1CCCCCCCC(=O)O (stereo unspecified) | 101%
CC(O)CN(CC(C)O)N(CC(C)O)CC(C)O (stereo unspecified) | 94.2%

system: RPMI-8226 leukemia; assay: as above; details: 10 µM unless noted

Structure (SMILES) | growth
CC(C)(CNC1CCCCC1)OC(=O)c1ccccc1 | 106%
COC(=O)c1ccc2[nH]c(O)c(C(=Nc3ccc(N(C)C(=O)CN4CCN(C)CC4)cc3)c3ccc4c(c3)OCO4)c2c1 | -13.7% (active)
O=C(/C=C\c1ccc(NCc2ccc(C(=O)O)cc2)cc1)CCl | 60.4%
CCCCCCC(C)N(CC(C)(C)O)C(=O)c1ccc([N+](=O)[O-])cc1 (stereo unspecified) | 96%
C=CN(C)S(C)(=O)=O | 16.8%
CCCCCCC(C(=O)OCC)(C(=O)OCC)C1CCCCCC1 | 113%
CCOC(=O)NC1=NCC(C)(C)S1 | 108%
Cc1ccc2c(c1)C(=O)CCS2 | 100%
S=C(N/N=C/c1cc(Cl)cc(Cl)c1)NC12CC3CC(CC(C3)C1)C2 | 73.8%
COC(=O)C(N)CC(C)C (stereo unspecified) | 99.2%
O=C(Nc1ccc(Cl)c(Cl)c1)O/N=C\c1c(Cl)ccc([N+](=O)[O-])c1Cl | -52.7% (active)
O=C(/C=C/c1ccc(Cl)cc1)c1ccc(Cl)cc1 | 13.7%
O=C(Nc1cccc(Cn2c(=O)[nH]c3ccc(Oc4ncccn4)cc3c2=O)c1)c1cccc(F)c1 | 52.3%
CC(=O)c1ccc2c(c1)c1ccccc1n2C | 93.2%
CCC(C)CC(N)O (stereo unspecified) | 111%
COc1cc2ncnc(-n3ncc4cc(NC(=O)Nc5ccccc5)ccc43)c2cc1OC | 15.6%
O=C(O)CS(=O)c1ccc(Cl)cc1 (stereo unspecified) | 116%
O=C1C(=O)c2ccccc2C(O)=C1CCCc1ccc(Oc2ccccc2)cc1 | 22.3%
O=C1C(Br)=CC2C1C1C3CCC3C2(Br)C12OCCO2 (stereo unspecified) | 7.82% (active)
CC1(C)NC(=S)NC1=O | 101%

Structure (SMILES) | growth
CCCCCCCCCCC1OC(C)CC(C)O1 (stereo unspecified) | 99.6%
O=C1C=C(OCC=C(C(F)(F)F)C(F)(F)F)c2ccccc2C1=O | -38.7% (active)
CCOC1=C(Cl)C(=O)C(OCC)=C(Cl)C1=O | 105%
O=C(NCCO)C(F)(F)F | 109%
Oc1ccc(Br)cc1/C=N/NC(=S)NC12CC3CC(CC(C3)C1)C2 | -21.3% (active)
COc1cc(N2C(=O)C=CC2=O)ccc1N1C(=O)C=CC1=O | 103%
c1cc[c]([Bi]([c]2ccccc2)[c]2ccccc2)cc1 | 91%
O=C(CN1C(=O)NC(c2ccccc2)(c2ccccc2)C1=O)c1ccc(N2CCCC2)cc1 | 70.1%
CC(O)CN(CCO)CCN(CCO)CC(C)O (stereo unspecified) | 102%
CNc1ccc(Nc2ccc(S(=O)(=O)O)cc2)c2c1C(=O)c1ccccc1C2=O | 107%
Cc1ccc(S(=O)(=O)NC(CCC(=O)Nc2ccccc2)C(=O)Nc2ccccc2)cc1 (stereo unspecified) | -17.1% (active)
COC1(OC)N=C(N)C2(C#N)C3(C(=O)Nc4ccccc43)C12C#N (stereo unspecified) | 49.7%
Cn1c2ccccc2c2ccccc21 | 94.3%
Oc1ccc([S+](c2ccc(O)cc2)c2ccc(O)cc2)cc1 | 96%
Nc1cc(N)c2nc(-c3ccccc3)c(NCCc3ccc(Cl)c(Cl)c3)nc2c1 | -60.6% (active)
COC(=O)Nc1nc2ccc(C(=O)c3ccccc3N(C)C3COC3)cc2[nH]1 | -8.33% (active)
CCOP1(=O)CC(C)=C(Cl)C(P(=O)(O)O)C1 (stereo unspecified) | 81.9%
CCCCCCCCC1OC1CCCCCCCC(=O)O (stereo unspecified) | 98.4%
CC(O)CN(CC(C)O)N(CC(C)O)CC(C)O (stereo unspecified) | 98.9%

From PubChem BioAssay (NCI)
